Assay results published in PubChem BioAssay.
Calls of active or inactive are those of the source.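 Rule for the calls, unless noted: active = Her2 level under about 52% in both replicate screens, with viability over 70% of control (limit read from the data); inconclusive = Her2 under the limit in one screen only, or viability under 70%; inactive = Her2 level above the set limit.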

How the values were obtained:
[1] = Her2 expression decrease, cell viability multiplex – SKBR3 breast tumor cells, AlphaScreen, ATP viability, primary screen (AID 461); conditions: SKBR3 Her2 protein level, 18-24 h, measured here: SKBR3 viability, ATP luminescence, at 10 µM;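 for Her2 level: lower value means less Her2 protein in the cells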;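 for viability: percent of carrier control wells set as 100% viability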
[2] = biological target: Receptor tyrosine-protein kinase erbB-2 (Homo sapiens) (UniProt P04626); assay: as above; conditions: 18-24 h, at 10 µM, stronger effect = lower value
Receptor tyrosine-protein kinase erbB-2 (Homo sapiens), sequence (P04626 whole entry, looked up): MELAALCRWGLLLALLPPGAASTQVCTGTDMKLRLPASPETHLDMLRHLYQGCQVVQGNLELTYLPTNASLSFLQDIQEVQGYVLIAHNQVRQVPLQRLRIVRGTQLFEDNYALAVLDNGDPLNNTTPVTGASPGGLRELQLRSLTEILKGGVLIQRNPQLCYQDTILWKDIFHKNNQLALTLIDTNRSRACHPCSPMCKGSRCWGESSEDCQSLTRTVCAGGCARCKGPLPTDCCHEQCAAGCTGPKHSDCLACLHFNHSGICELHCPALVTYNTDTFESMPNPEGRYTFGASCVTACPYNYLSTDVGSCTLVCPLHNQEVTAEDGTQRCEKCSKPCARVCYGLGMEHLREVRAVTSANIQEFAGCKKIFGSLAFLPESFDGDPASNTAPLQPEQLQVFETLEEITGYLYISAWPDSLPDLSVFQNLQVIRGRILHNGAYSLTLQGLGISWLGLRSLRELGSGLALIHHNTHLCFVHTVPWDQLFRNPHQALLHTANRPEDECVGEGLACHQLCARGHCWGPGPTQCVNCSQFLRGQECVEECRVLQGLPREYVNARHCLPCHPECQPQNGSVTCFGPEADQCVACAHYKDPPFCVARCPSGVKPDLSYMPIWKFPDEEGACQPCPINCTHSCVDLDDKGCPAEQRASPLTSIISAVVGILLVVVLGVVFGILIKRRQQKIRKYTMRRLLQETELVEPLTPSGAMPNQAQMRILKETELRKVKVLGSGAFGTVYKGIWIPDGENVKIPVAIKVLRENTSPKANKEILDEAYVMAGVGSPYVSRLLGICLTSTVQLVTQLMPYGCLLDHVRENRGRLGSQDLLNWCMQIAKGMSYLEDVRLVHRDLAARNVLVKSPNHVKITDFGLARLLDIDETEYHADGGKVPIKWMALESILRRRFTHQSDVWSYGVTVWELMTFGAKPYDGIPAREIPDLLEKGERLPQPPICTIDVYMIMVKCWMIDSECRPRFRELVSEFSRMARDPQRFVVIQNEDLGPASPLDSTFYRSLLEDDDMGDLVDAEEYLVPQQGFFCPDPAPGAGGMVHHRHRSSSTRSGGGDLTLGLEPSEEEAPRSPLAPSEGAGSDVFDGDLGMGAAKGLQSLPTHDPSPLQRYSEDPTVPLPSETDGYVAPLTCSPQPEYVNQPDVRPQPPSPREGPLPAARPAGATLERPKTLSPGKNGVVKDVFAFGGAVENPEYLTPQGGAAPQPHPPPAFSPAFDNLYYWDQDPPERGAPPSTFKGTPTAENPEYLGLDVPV

[3] = reduced viability of SK-BR-3 breast cancer cells – cell-based, 24 h, human, pilot screen (AID 572;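 active = viability at or below 10% of carrier control in both of two separate runs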;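 note: compound exposure lasted between 18 and 24 h rather than exactly 24 h; 100% = carrier-treated control wells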); conditions: SK-BR-3 viability, CellTiter-Glo luminescence, at 10 µM, stronger effect = lower value
[4] = HUVEC growth inhibition – cell-based, human, primary screen (AID 575;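 active = viability at or below 30% in both replicate assays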;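 note: 100% = median of untreated cell wells with 0.1% DMSO on each plate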); conditions: HUVEC proliferation, CellTiter-Glo luminescence, 72 h; at 10 µM; stronger effect = lower value
[5] = MRP1 drug-resistance reversers in H69AR cells – cell-based, doxorubicin co-treatment, pilot screen (AID 601;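 active = viability loss from added drug above about 55%, and viability with drug at most 40%, in both replicates, limit read from the data, passing the limit was not always enough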); conditions: CellTiter-Glo, 72 h, at 10 µM; for differential viability (reversal): stronger effect = higher value
[6] = yeast transport mutant growth inhibition pilot in 384-well plates, post-Golgi transport modulator project (AID 636; in the data active = inhibition above about 31%); conditions: absorbance 615 nm, about 18 h, stronger effect = higher value
[7] = growth suppression of yeast trafficking mutant, preliminary HTS, modulators of trafficking downstream of Golgi apparatus project, 1536-format plate, OD 615 nm (AID 637; in the data active = inhibition above about 30%); conditions: yeast transport mutant growth, absorbance 615 nm, 18 h; stronger effect = higher value
[8] = H69AR cells + 2 uM doxorubicin, measured here: viability with 2 uM doxorubicin, stronger effect = lower value
[9] = H69AR cells, compound alone cytotoxicity

Row | SMILES | viability [1] [%] | Her2 level [2] | viability [3] | viability [4] | differential viability (reversal) ([5]; H69AR cells + 2 uM doxorubicin) | viability [5, 8] [%] | viability [5, 9] [%] | inhibition [6] | inhibition [7]
1 | COc1ccc(C2=NOC(C(=O)Nc3cc(Br)ccc3O)C2)cc1OC (stereo not drawn) | 108 | 89% (inactive) | 108% (inactive) | 56.4% (inactive) | -10.5% (inactive) | 70.6 | 60.1 | -6.76% (inactive) | 1.8% (inactive)
2 | Cc1c(NC(=O)c2ccc(=O)oc2)c(=O)n(-c2ccccc2)n1C | 96.5 | 89% (inactive) | 96.5% (inactive) | 90.9% (inactive) | -18.7% (inactive) | 67.2 | 48.5 | -4.8% (inactive) | -0.32% (inactive)
3 | Cc1ccc(CNC(=O)c2coc(=O)c3ccccc23)o1 | 93.5 | 81% (inactive) | 93.5% (inactive) | 81.8% (inactive) | -24.6% (inactive) | 67 | 42.4 | -0.53% (inactive) | -5.82% (inactive)
4 | CC(C)Cn1c(=O)c(C(=O)NCc2ccccn2)c(O)c2ccccc21 | 110 | 78.5% (inactive) | 110% (inactive) | 61.4% (inactive) | -15% (inactive) | 67.3 | 52.3 | -7.43% (inactive) | -3.17% (inactive)
5 | CCOC(=O)Cc1nnc2c(Nc3ccccc3F)nc3nonc3n12 | 108 | 95.5% (inactive) | 108% (inactive) | 36.9% (inactive) | -18.9% (inactive) | 31.5 | 12.6 | -3.9% (inactive) | -2.54% (inactive)
6 | COc1ccc(OCC(=O)N2CCN(C(=O)COc3ccc(Br)cc3)CC2)cc1 | 84.5 | 95.5% (inactive) | 84.5% (inactive) | 81.3% (inactive) | 7.19% (inactive) | 40.4 | 47.6 | -2.67% (inactive) | 3.71% (inactive)
7 | Cc1ccc(S(=O)(=O)N2CCOCC2)cc1C(=O)Nc1ccc(-c2cn3ccsc3n2)cc1 | 80 | 80.5% (inactive) | 80% (inactive) | 58.7% (inactive) | -0.105% (inactive) | 70.8 | 70.7 | -2.63% (inactive) | -2.86% (inactive)
8 | CC(C)C(=O)Nc1ccc(C(=O)NCc2cccnc2)cc1 | 107 | 108% (inactive) | 107% (inactive) | 118% (inactive) | -61.7% (inactive) | 72.5 | 10.8 | 4.42% (inactive) | -7.14% (inactive)
9 | CCCCCCc1ccc(-c2ncc(N)cn2)cc1 | 97 | 90.5% (inactive) | 97% (inactive) | 7.73% (active) | -5.17% (inactive) | 61.9 | 56.7 | -1.47% (inactive) | 0.32% (inactive)
10 | Cc1ccccc1OCCCN1C(=O)C(=O)c2cccc(C)c21 | 106 | 72% (inactive) | 106% (inactive) | 77.7% (inactive) | -16.4% (inactive) | 49.4 | 33 | 2.56% (inactive) | -1.33% (inactive)
11 | CCOC(=O)c1sc2nc(N3CCCC3)c3c(c2c1N)CC(C)(C)OC3 | 75.5 | 80.5% (inactive) | 75.5% (inactive) | 58.8% (inactive) | -12.8% (inactive) | 65.9 | 53.1 | -7.92% (inactive) | -9.83% (inactive)
12 | N#Cc1c(N)nc(SCc2ccncc2)c(C#N)c1-c1cccs1 | 98.5 | 71% (inactive) | 98.5% (inactive) | 79% (inactive) | 37.4% (inactive) | 14.9 | 52.3 | -0.53% (inactive) | 7.74% (inactive)
13 | C=C(c1ccc(O)cc1)c1ccc(O)cc1 | 105 | 93% (inactive) | 105% (inactive) | 70.8% (inactive) | -42.8% (inactive) | 87.9 | 45 | -5.92% (inactive) | -2.54% (inactive)
14 | Cc1ccc(Cn2c(C)nc3c(c2=O)c2nc4ccccc4nc2n3Cc2ccco2)cc1 | 118 | 71.5% (inactive) | 118% (inactive) | 54.9% (inactive) | -1.46% (inactive) | 50.5 | 49 | 1.32% (inactive) | 1.8% (inactive)
15 | N#CC1=C(N)n2c(s/c(=C\c3ccco3)c2=O)=C(C#N)C1c1ccco1 (stereo not drawn) | 100 | 31.5% (active) | 100% (inactive) | 78.6% (inactive) | -10.7% (inactive) | 58 | 47.4 | 0.13% (inactive) | -4.36% (inactive)
16 | Cc1csc2ncc(C(=O)Nc3ccccc3Cl)c(=O)n12 | 87.5 | 86% (inactive) | 87.5% (inactive) | 66.8% (inactive) | 3.82% (inactive) | 44.5 | 48.3 | -4.13% (inactive) | 4.5% (inactive)
17 | Cc1ccc(S(=O)(=O)c2cc3c(=O)n4ccccc4nc3n(CC3CCCO3)c2=N)cc1C (stereo not drawn) | 83 | 77.5% (inactive) | 83% (inactive) | 69.9% (inactive) | 2.4% (inactive) | 53.5 | 55.9 | -4.86% (inactive) | 2.95% (inactive)
